# From the supplement of paper PMC8728848
# This is one part of a sample in which the strongest signals are shown more often than they occur.
# B1: GS13455A-bfa-343-25-343 (Bacteroides fragilis) (protein)
# chain: KDEIQIVDQDTSWQMDNKYIEEDIREQLGIDPFTDLVYLGYYGNPYTQLEAINDLVNTTLVGKNELSFKVKVTKPYKEDIKVNLMKEDKLVTDFPEMAEGIPLFPSENCTFEGGVLKAGELETTVKLTLKDVEKLNNLSGYVMAIKLTMEGSHEHLAIARTRSSYFVKLNLSIRLDNIDSSNKKIEGKGFNKEISFKSDIRPDKLGSLNDGNFTANNWYTSNANNYLTIILPEKQSLKGFRLDTNTSPSGSYMLKSCRVMVETPDGNWVNHGVFDRKSMDGIAYISFKKPVECTKVRFENMMAFNGRFSVDVNEVTAFR
# Key:
# Assay in all cases: glycan array binding signal (z-score within array); higher = stronger binding
# Details in all cases: glycan notation: IUPAC condensed, linker removed
# [1] = molecular target: Fuc(a1-2)Gal(b1-3)GlcNAc(b1-2)Man(a1-3)[Fuc(a1-2)Gal(b1-3)GlcNAc(b1-2)Man(a1-6)]Man(b1-4)GlcNAc(b1-4)GlcNAc
# How it was run: (§1)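 Arrays were curated from the Consortium for Functional Glycomics database, 3228 in total, and kept only where the protein sequence was available. Binding is expressed as a within-array Z-score. This score was averaged across arrays of the same protein sequence at different concentrations or buffers and across linkers, and negative values can be read as non-binding.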
# [2] = molecular target: Fuc(a1-2)Gal(b1-4)[Fuc(a1-3)]GlcNAc(b1-3)[Neu5Ac(a2-6)Gal(b1-4)GlcNAc(b1-6)]Gal(b1-4)Glc
# How it was run: as §1
# [3] = molecular target: Fuc(a1-2)Gal6S(b1-4)Glc6S
# How it was run: as §1
# [4] = molecular target: Fuc(a1-2)[Gal(a1-3)]Gal(b1-3)GlcNAc(b1-2)Man(a1-3)[Fuc(a1-2)[Gal(a1-3)]Gal(b1-3)GlcNAc(b1-2)Man(a1-6)]Man(b1-4)GlcNAc(b1-4)GlcNAc
# How it was run: as §1
# [5] = molecular target: Fuc(a1-2)[GalNAc(a1-3)]Gal(b1-3)GlcNAc(b1-3)GalNAc
# How it was run: as §1
# [6] = molecular target: Fuc(a1-2)[GalNAc(a1-3)]Gal(b1-4)GlcNAc(b1-2)Man(a1-3)[Fuc(a1-2)[GalNAc(a1-3)]Gal(b1-4)GlcNAc(b1-2)Man(a1-6)]Man(b1-4)GlcNAc(b1-4)[Fuc(a1-6)]GlcNAc
# How it was run: as §1
# Fuc(a1-4)GlcNAc = molecular target: Fuc(a1-4)GlcNAc
# How it was run: as §1
# [7] = molecular target: Gal(a1-3)Gal(b1-3)GlcNAc(b1-2)Man(a1-3)[Gal(a1-3)Gal(b1-3)GlcNAc(b1-2)Man(a1-6)]Man(b1-4)GlcNAc(b1-4)GlcNAc
# How it was run: as §1
# [8] = molecular target: Gal(a1-3)[Gal(a1-4)]Gal(b1-4)GlcNAc
# How it was run: as §1
# [9] = molecular target: Gal(b1-3)GalNAc(a1-3)[Fuc(a1-2)]Gal(b1-4)Glc
# How it was run: as §1
# [10] = molecular target: Gal(b1-3)GalNAc(b1-4)[Neu5Ac(a2-3)]Gal(b1-4)Glc
# How it was run: as §1
# [11] = molecular target: Gal(b1-3)GlcNAc(b1-3)Gal(b1-4)[Fuc(a1-3)]GlcNAc(b1-6)[Gal(b1-3)GlcNAc(b1-3)]Gal(b1-4)Glc
# How it was run: as §1
# [12] = molecular target: Gal(b1-4)GalNAc(a1-3)[Fuc(a1-2)]Gal(b1-4)GlcNAc
# How it was run: as §1
# [13] = molecular target: Gal(b1-4)GlcNAc(b1-2)[Gal(b1-4)GlcNAc(b1-6)]Man(a1-6)[Gal(b1-4)GlcNAc(b1-2)Man(a1-3)]Man(b1-4)GlcNAc(b1-4)GlcNAc
# How it was run: as §1
# [14] = molecular target: Gal(b1-4)GlcNAc(b1-2)[Gal(b1-4)GlcNAc(b1-6)]Man(a1-6)[GlcNAc(b1-4)][Gal(b1-4)GlcNAc(b1-2)[Gal(b1-4)GlcNAc(b1-4)]Man(a1-3)]Man(b1-4)GlcNAc(b1-4)[Fuc(a1-6)]GlcNAc
# How it was run: as §1
# [15] = molecular target: Gal(b1-4)GlcNAc(b1-3)Gal(b1-3)GalNAc
# How it was run: as §1
# [16] = molecular target: Gal(b1-4)GlcNAc(b1-3)Gal(b1-4)GlcNAc(b1-3)Gal(b1-4)GlcNAc(b1-3)Gal(b1-4)GlcNAc(b1-2)[Gal(b1-4)GlcNAc(b1-3)Gal(b1-4)GlcNAc(b1-3)Gal(b1-4)GlcNAc(b1-3)Gal(b1-4)GlcNAc(b1-6)]Man(a1-6)[Gal(b1-4)GlcNAc(b1-3)Gal(b1-4)GlcNAc(b1-3)Gal(b1-4)GlcNAc(b1-3)Gal(b1-4)GlcNAc(b1-2)Man(a1-3)]Man(b1-4)GlcNAc(b1-4)[Fuc(a1-6)]GlcNAc
# How it was run: as §1
# [17] = molecular target: Gal(b1-4)GlcNAc(b1-3)Gal(b1-4)GlcNAc(b1-3)GalNAc
# How it was run: as §1
# Gal3S(b1-4)Glc = molecular target: Gal3S(b1-4)Glc
# How it was run: as §1
# [18] = molecular target: Gal3S(b1-4)[Fuc(a1-3)]Glc6S
# How it was run: as §1
# Gal3S6S(b1-4)GlcNAc6S = molecular target: Gal3S6S(b1-4)GlcNAc6S
# How it was run: as §1
# Gal4S6S(b1-4)GlcNAc = molecular target: Gal4S6S(b1-4)GlcNAc
# How it was run: as §1
# Gal6P(b1-4)GlcNAc = molecular target: Gal6P(b1-4)GlcNAc
# How it was run: as §1
# Gal6S(b1-3)GlcNAc = molecular target: Gal6S(b1-3)GlcNAc
# How it was run: as §1
# [19] = molecular target: GalNAc(b1-3)Gal(a1-4)Gal(b1-4)GlcNAc
# How it was run: as §1
# GalNAc(b1-4)GlcNAc = molecular target: GalNAc(b1-4)GlcNAc
# How it was run: as §1
# [20] = molecular target: GalNAc(b1-4)GlcNAc(b1-2)Man(a1-3)[GalNAc(b1-4)GlcNAc(b1-2)Man(a1-6)]Man(b1-4)GlcNAc(b1-4)GlcNAc
# How it was run: as §1
# GalNAc3S(b1-4)GlcNAc = molecular target: GalNAc3S(b1-4)GlcNAc
# How it was run: as §1
# [21] = molecular target: Glc(a1-6)Glc(a1-6)Glc(a1-6)Glc
# How it was run: as §1
# [22] = molecular target: GlcNAc(a1-4)Gal(b1-4)GlcNAc(b1-3)Gal(b1-4)Glc
# How it was run: as §1
# [23] = molecular target: GlcNAc(a1-4)Gal(b1-4)GlcNAc(b1-3)Gal(b1-4)[Fuc(a1-3)]GlcNAc(b1-3)Gal(b1-4)[Fuc(a1-3)]GlcNAc
# How it was run: as §1
# [24] = molecular target: GlcNAc(b1-2)Man(a1-3)[GlcNAc(b1-2)Man(a1-6)]Man(b1-4)GlcNAc(b1-4)[Fuc(a1-6)]GlcNAc
# How it was run: as §1
# [25] = molecular target: GlcNAc(b1-3)Gal(b1-4)GlcNAc(b1-2)Man(a1-3)[GlcNAc(b1-3)Gal(b1-4)GlcNAc(b1-2)Man(a1-6)]Man(b1-4)GlcNAc(b1-4)[Fuc(a1-6)]GlcNAc
# How it was run: as §1
# [26] = molecular target: GlcNAc(b1-3)Gal(b1-4)GlcNAc(b1-6)[Gal(b1-3)]GalNAc
# How it was run: as §1
# GlcNAc(b1-6)GalNAc = molecular target: GlcNAc(b1-6)GalNAc
# How it was run: as §1
# [27] = molecular target: Man(a1-2)Man(a1-3)[Man(a1-2)Man(a1-6)]Man
# How it was run: as §1
# [28] = molecular target: Man(a1-2)Man(a1-3)[Man(a1-2)Man(a1-6)]Man(a1-6)[Man(a1-2)Man(a1-2)Man(a1-3)]Man
# How it was run: as §1
# [29] = molecular target: Man(a1-2)Man(a1-6)[Man(a1-3)]Man(a1-6)[Man(a1-2)Man(a1-2)Man(a1-3)]Man
# How it was run: as §1
# [30] = molecular target: Man(a1-3)[Man(a1-6)]Man(a1-6)[Man(a1-3)]Man
# How it was run: as §1
# Man(a1-6)Man = molecular target: Man(a1-6)Man
# How it was run: as §1
# [31] = molecular target: Neu5Ac(a2-3)Gal(b1-3)GalNAc
# How it was run: as §1
# [32] = molecular target: Neu5Ac(a2-3)Gal(b1-4)GlcNAc
# How it was run: as §1
# [33] = molecular target: Neu5Ac(a2-3)Gal(b1-4)GlcNAc(b1-3)Gal(b1-3)GlcNAc
# How it was run: as §1
# [34] = molecular target: Neu5Ac(a2-3)Gal(b1-4)GlcNAc(b1-6)[Gal(b1-3)]GalNAc
# How it was run: as §1
# [35] = molecular target: Neu5Ac(a2-3)Gal(b1-4)[Fuc(a1-3)]GlcNAc(b1-3)GalNAc
# How it was run: as §1
# Neu5Ac(a2-3)GalNAc = molecular target: Neu5Ac(a2-3)GalNAc
# How it was run: as §1
# [36] = molecular target: Neu5Ac(a2-6)Gal(b1-4)GlcNAc(b1-2)Man(a1-3)[GlcNAc(b1-2)Man(a1-6)]Man(b1-4)GlcNAc(b1-4)GlcNAc
# How it was run: as §1
# [37] = molecular target: Neu5Ac(a2-8)Neu5Ac(a2-8)Neu5Ac(a2-3)[Gal(b1-3)GalNAc(b1-4)]Gal(b1-4)Glc
# How it was run: as §1
# [38] = molecular target: Neu5Gc(a2-8)Neu5Gc(a2-3)Gal(b1-4)GlcNAc
# How it was run: as §1
binder,measurement,setting,value
B1,glycan array binding signal (z-score),[1],-0.69
same,glycan array binding signal (z-score),[2],-0.309
same,glycan array binding signal (z-score),[3],0.254
same,glycan array binding signal (z-score),[4],-0.738
same,glycan array binding signal (z-score),[5],2.29
same,glycan array binding signal (z-score),[6],1.46
same,glycan array binding signal (z-score),Fuc(a1-4)GlcNAc,20.2
same,glycan array binding signal (z-score),[7],-0.044
same,glycan array binding signal (z-score),[8],1.91
same,glycan array binding signal (z-score),[9],-0.504
same,glycan array binding signal (z-score),[10],-0.051
same,glycan array binding signal (z-score),[11],-0.016
same,glycan array binding signal (z-score),[12],-0.716
same,glycan array binding signal (z-score),[13],-0.11
same,glycan array binding signal (z-score),[14],-0.04
same,glycan array binding signal (z-score),[15],0.107
same,glycan array binding signal (z-score),[16],0.144
same,glycan array binding signal (z-score),[17],-0.065
same,glycan array binding signal (z-score),Gal3S(b1-4)Glc,1.7
same,glycan array binding signal (z-score),[18],1.38
same,glycan array binding signal (z-score),Gal3S6S(b1-4)GlcNAc6S,1.68
same,glycan array binding signal (z-score),Gal4S6S(b1-4)GlcNAc,0.197
same,glycan array binding signal (z-score),Gal6P(b1-4)GlcNAc,-0.523
same,glycan array binding signal (z-score),Gal6S(b1-3)GlcNAc,-0.365
same,glycan array binding signal (z-score),[19],1.43
same,glycan array binding signal (z-score),GalNAc(b1-4)GlcNAc,-0.125
same,glycan array binding signal (z-score),[20],1.75
same,glycan array binding signal (z-score),GalNAc3S(b1-4)GlcNAc,-0.39
same,glycan array binding signal (z-score),[21],-0.604
same,glycan array binding signal (z-score),[22],0.059
same,glycan array binding signal (z-score),[23],1.64
same,glycan array binding signal (z-score),[24],-0.409
same,glycan array binding signal (z-score),[25],0.601
same,glycan array binding signal (z-score),[26],-0.194
same,glycan array binding signal (z-score),GlcNAc(b1-6)GalNAc,-0.656
same,glycan array binding signal (z-score),[27],-0.554
same,glycan array binding signal (z-score),[28],-0.701
same,glycan array binding signal (z-score),[29],0.988
same,glycan array binding signal (z-score),[30],-0.129
same,glycan array binding signal (z-score),Man(a1-6)Man,0.205
same,glycan array binding signal (z-score),[31],0.08
same,glycan array binding signal (z-score),[32],-0.152
same,glycan array binding signal (z-score),[33],0.34
same,glycan array binding signal (z-score),[34],-0.414
same,glycan array binding signal (z-score),[35],3.25
same,glycan array binding signal (z-score),Neu5Ac(a2-3)GalNAc,-0.681
same,glycan array binding signal (z-score),[36],0.878
same,glycan array binding signal (z-score),[37],-0.113
same,glycan array binding signal (z-score),[38],0.527
